Our source for the composite z-score and z-score values is PubChem BioAssay.

The test system of assay [1] is Human papillomavirus type 1a protein E7 (residues 44-93). As to the kind of experiment: small molecules binding HPV E7 44-93 – biochemical, small-molecule microarray, residues 44-93, 635 nm fluorescence, primary screen (AID 1108).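 Note: E7 fragment applied at 1 µg/mL in TBST for 1 h at 4 C; score combines spot fluorescence with its signal to noise ratio.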 Particulars: fluorescence 635 nm, higher = more signal.
Assay [2] can be described thus: hepatitis C replication reporter changes, two-sided – Huh7 cells, luciferase reporter, HCV replication inhibitor project, primary screen (AID 1109).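 Note: huh7 hepatoma cells harbouring a luciferase neomycin HCV replicon reporter; luciferase luminescence as measure of HCV replicon replication; test concentration not given here.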 As to conditions: Huh7 HCV replicon luciferase reporter, 48 h; higher = more signal.
Assay [3] has as its target Left-right determination factor 2 (Homo sapiens) (UniProt O00292). As to the kind of experiment: small molecules binding LEFTY2 protein – biochemical, small-molecule microarray, 635 nm fluorescence scan, primary screen (AID 1110). As to conditions: higher = more signal.
For assay [4], the target named is Calmodulin-1 (Homo sapiens) (UniProt P0DP23). As to the kind of experiment: small molecules binding calmodulin-1 with EGTA – biochemical, small-molecule microarray, Cy5-labelled CALM1, profiling panel (AID 1111).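 Note: labelled calmodulin applied in Tris saline Tween buffer holding calcium plus EGTA and DTT.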 As to conditions: Cy5-CALM1 binding fluorescence, higher = more signal.
The target is the same in assay [5]. Nature of the assay: small molecules binding Ca-loaded calmodulin-1 – biochemical, small-molecule microarray, Cy5-labelled CALM1, plus calcium, artefact control for SMM control-protein annotation, profiling panel (AID 1112).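 Note: score merges spot fluorescence with signal to noise from triplicate slides.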 Particulars: Cy5-CALM1 binding fluorescence, higher = more signal.
A short description of assay [6]: probe aWnt5a binding to arrayed compounds – biochemical, biotinylated probe, 635/667 nm fluorescence, primary screen (AID 1113).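 Note: score merges 667 nm fluorescence intensity with signal-to-noise per printed feature.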 As to conditions: small-molecule microarray, higher = more signal.
Assay [7] in a line: probe aShh binding to arrayed compounds – biochemical, biotinylated probe, 635/667 nm fluorescence, primary screen (AID 1114).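 Note: probe is biotin-labelled aShh protein from a stem cell growth factor screen; measures binding of labelled protein to compounds printed on the slide; score merges feature fluorescence at 667 nm with signal-to-noise.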 Particulars: small-molecule microarray, higher = more signal.
A short description of assay [8]: probe aNog binding to arrayed compounds – biochemical, biotinylated probe, 635/667 nm fluorescence, primary screen (AID 1115).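 Note: probe is biotinylated aNog protein used at 0.15 µg/mL for 1 h at 4 C; z-score combines 667 nm fluorescence of each spot with its signal to noise.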 As to conditions: small-molecule microarray, higher = more signal.
For assay [9], the target named is Torsin-1A-interacting protein 1 (Homo sapiens) (UniProt Q5JTV8). As to the kind of experiment: compound microarray binding of lysate hLAP1 – cell lysate, small-molecule microarray, COS7 lysate, 635/667 nm fluorescence, primary screen (AID 1116). As to conditions: 635 nm fluorescence, higher = more signal.
Chain of Torsin-1A-interacting protein 1 (Homo sapiens) (Q5JTV8 whole entry, looked up): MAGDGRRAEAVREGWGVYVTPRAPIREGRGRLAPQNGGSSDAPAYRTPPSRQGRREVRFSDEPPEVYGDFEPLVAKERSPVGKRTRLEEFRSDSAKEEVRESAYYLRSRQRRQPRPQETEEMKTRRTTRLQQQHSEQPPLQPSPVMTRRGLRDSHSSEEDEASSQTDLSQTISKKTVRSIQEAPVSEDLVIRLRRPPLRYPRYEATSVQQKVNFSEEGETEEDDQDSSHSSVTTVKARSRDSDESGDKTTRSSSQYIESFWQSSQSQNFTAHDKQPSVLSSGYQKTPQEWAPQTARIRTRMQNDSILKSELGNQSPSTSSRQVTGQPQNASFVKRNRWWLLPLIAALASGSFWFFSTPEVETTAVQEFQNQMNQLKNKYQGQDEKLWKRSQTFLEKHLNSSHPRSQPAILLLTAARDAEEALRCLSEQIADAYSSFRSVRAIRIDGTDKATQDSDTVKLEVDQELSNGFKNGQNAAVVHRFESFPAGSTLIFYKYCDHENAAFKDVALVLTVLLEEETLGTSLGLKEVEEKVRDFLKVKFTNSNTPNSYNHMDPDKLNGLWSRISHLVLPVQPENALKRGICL
Assay [10] concerns the target Alpha-bungarotoxin (Bungarus multicinctus) (UniProt P60615). As to the kind of experiment: compounds binding labelled alpha-BTX control protein – biochemical, small-molecule microarray, Alexa647 label, 635/667 nm fluorescence, artefact control for SMM control protein annotation, profiling panel (AID 1117). Particulars: alpha-BTX-A647 binding fluorescence, higher = more signal.

Chain of Left-right determination factor 2 (Homo sapiens) (O00292 whole entry, looked up): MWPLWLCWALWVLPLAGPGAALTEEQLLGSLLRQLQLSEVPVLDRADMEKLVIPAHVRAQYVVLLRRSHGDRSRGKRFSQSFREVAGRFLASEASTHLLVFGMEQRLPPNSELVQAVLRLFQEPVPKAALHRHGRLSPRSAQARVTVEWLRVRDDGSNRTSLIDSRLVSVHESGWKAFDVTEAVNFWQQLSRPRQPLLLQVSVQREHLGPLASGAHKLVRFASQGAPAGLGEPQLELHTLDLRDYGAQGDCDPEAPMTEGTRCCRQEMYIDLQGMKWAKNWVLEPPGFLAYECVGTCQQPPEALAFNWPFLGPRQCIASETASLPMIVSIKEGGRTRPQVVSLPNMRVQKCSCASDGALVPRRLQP
Chain of Alpha-bungarotoxin (Bungarus multicinctus) (P60615 whole entry, looked up): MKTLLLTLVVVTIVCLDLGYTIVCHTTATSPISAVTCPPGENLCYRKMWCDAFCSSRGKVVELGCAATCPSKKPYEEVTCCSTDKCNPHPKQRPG

On to `CC(=O)OC[C@H]1O[C@@H](ON=C(C)CCN2CCCc3nc(C)c(C)cc32)[C@H](OC(C)=O)[C@@H](OC(C)=O)[C@@H]1OC(C)=O`, for which the composite z-score in assay [1] is 1.38; in assay [3], 0.737; in [4], 0.113; in assay [5], -0.743; in [6], -0.117; in assay [7], -0.167. Further, the composite z-score in assay [8] amounted to 0.0401; in [9], 0.466; in assay [10] it was 0.0927. For the same compound, the z-score in assay [2] is -1.14.

As for `COc1cccc([C@H]2Oc3ccc(OC)cc3C(=NO[C@H](C)c3cn([C@H](CO)Cc4ccccc4)nn3)[C@@H]2O)c1`, the composite z-score is -0.995 in assay [1]; 0.323 in assay [3]; -1.57 in [4]; -0.45 in assay [5]; -0.175 in assay [6]; -0.229 in [7]. In addition, the composite z-score was -0.141 in assay [8], 0.169 in assay [9] and -0.689 in assay [10]. In assay [2], this compound yielded a z-score of -1.74.

In the case of `COc1cc(O)c(C(=O)C=Cc2ccc3c(c2)OCO3)c(OC)c1`, the composite z-score in assay [1] was -2.33; in [3], -0.143; in assay [4] it was 0.283; in assay [5], -0.582; in assay [6], 0.0438; in assay [7], -0.332. The results for the composite z-score in [8], in [9] and in assay [10] were -0.219, -0.289 and 0.825, respectively. Further, in [2], the z-score was -1.53.

On to `C#CCCCON=C1C[C@@H](O)[C@@H](O)[C@@H]2[C@@H]3C(=O)N(c4ccc(F)cc4F)C(=O)[C@@H]3CC[C@H]12`, for which the composite z-score in assay [1] was 0.299; in assay [3], 0.358; in [4] it was -0.353; in assay [5], -0.693; in assay [6] it was -0.006; in assay [7] it was -0.0533. For the same compound, the composite z-score is -0.21 in assay [8], -0.0188 in [9] and 0.239 in assay [10]. Further, the z-score in assay [2] came to 0.0534.

Consider `CCC1=NOC(CCC2CC(OC(=O)NCc3cccc4c3OCO4)CC3(CCCC(COC(=O)NCCc4ccccc4OC)O3)O2)C1` (stereo not given), for which the composite z-score in assay [1] was 1.21; in assay [3] it was 0.0276; in [4], 1.21; in assay [5], 0.712; in [6], -0.139; in assay [7], -0.0793. Further, the results for the composite z-score in assay [8], in assay [9] and in assay [10] were 0.249, 0.528 and 0.473, respectively. This compound came in with a z-score in [2] of -1.35.

Regarding `C=CC[C@@H]1C=C[C@H](ON=C2[C@H]3CCn4c(=O)n(-c5ccccc5)c(=O)n4[C@H]3[C@H](O)[C@@H]3O[C@H]23)[C@@H](CO)O1`, the composite z-score in assay [1] is -0.268; in assay [3], 0.402; in [4], 0.991; in assay [5] it was -0.0461; in [6], -0.147; in assay [7], -0.0752. The composite z-score is -0.534 in [8], 0.16 in assay [9] and 0.744 in assay [10]. The compound further registered a z-score in assay [2] of -3.56.

Take `COC(=O)C=CCCc1coc(C=CCNC(=O)OC)n1`: the composite z-score was 0.565 in assay [1]; 0.827 in assay [3]; -0.316 in assay [4]; -1.53 in assay [5]; -0.0346 in [6]; 0.275 in assay [7]. Besides, the results for the composite z-score in assay [8], in assay [9] and in assay [10] were -0.255, 0.192 and -0.264, respectively. Besides, the z-score in assay [2] is -0.632.

Regarding `COc1cccc([C@@H]2Oc3ccc(OC)cc3C(=O)[C@H]2O)c1`, the composite z-score was 0.0299 in assay [1]; 0.386 in assay [3]; 0.111 in [4]; -0.397 in assay [5]; -0.157 in [6]; -0.0211 in [7]. For the same compound, the composite z-score in [8] is -0.519; in assay [9], -0.0655; in assay [10], 1.11. Further, the z-score in [2] worked out at 2.25.

With `COC(=O)CC=C[C@@H](C)[C@@H](C=NO[C@@H](C)c1cn([C@H](CO)Cc2ccccc2)nn1)NS(=O)(=O)c1ccc(C)cc1`, the composite z-score is -0.0476 in [1]; 0.739 in assay [3]; -0.598 in [4]; -0.531 in assay [5]; 0.0077 in [6]; -0.0977 in [7]. For the same compound, the composite z-score was 0.143 in assay [8], 0.258 in assay [9] and -0.331 in [10]. The compound also showed a z-score in assay [2] of -0.858.

As for `C[C@@H]1C=CCC(=O)OC[C@H]2O[C@@H](C=C[C@@H]2O)[C@H](C)C=CCC(=O)OC1`, the composite z-score was -1.9 in assay [1]; 1.59 in assay [3]; -1.35 in assay [4]; -2.47 in [5]; -0.359 in assay [6]; -0.0626 in assay [7]. The composite z-score is -0.285 in assay [8], 0.113 in assay [9] and 0.981 in [10]. In assay [2], this compound registered a z-score of -0.362.

In the case of `C#CCCCON=C1C[C@@H](O)[C@@H](O)[C@@H]2[C@@H]3C(=O)N(CCC(=O)OCC)C(=O)[C@@H]3CC[C@H]12`, the composite z-score in assay [1] is 0.0844; in assay [3] it was 0.387; in assay [4], 1.16; in assay [5], 0.221; in [6], -0.13; in assay [7], 0.172. Further, the composite z-score was -0.253 in assay [8], 0.544 in assay [9] and 0.401 in [10]. Besides, in assay [2], the z-score came to 0.283.

`COC(=O)NCC=Cc1nc(CCCO)co1`: the composite z-score is 0.722 in assay [1]; 0.493 in assay [3]; -0.368 in [4]; -0.98 in assay [5]; -0.0462 in [6]; 0.0141 in assay [7]. The composite z-score in assay [8] was -0.137; in [9], 0.116; in assay [10] it was -0.498. For the same compound, in assay [2], the z-score was -0.0343.

In the case of `COC(=O)CC=C[C@@H](C)[C@@H](C=NO[C@@H]1O[C@H](COC(C)=O)[C@@H](OC(C)=O)[C@H](OC(C)=O)[C@H]1OC(C)=O)OC`, the composite z-score in assay [1] is -0.428; in assay [3], 0.499; in assay [4], -0.937; in assay [5], -1.48; in assay [6], -0.175; in [7], -0.309. Also, the composite z-score in [8] is -0.249; in [9], -0.461; in [10], -0.463. The z-score in assay [2] is -1.57.
